The structures appear in SMILES notation. Values joined by “and” are separate entries in the source; they are usually repeats but may differ in a detail not shown here. Equal entries are not always repeated. Among all 310,000 compounds or so, about 1,500 (0.48%) were called active. This is one part of a sample in which actives are shown more often than they occur. A number with no mark means an inactive call.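 Rule for the calls: active = binding more than 3 SD below its plate's average and above zero; inconclusive = below that plate limit but binding exactly zero; inactive = the rest.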

Sequence of Desmoglein-3 (Homo sapiens) (P32926 whole entry, looked up, the tested form may be a part): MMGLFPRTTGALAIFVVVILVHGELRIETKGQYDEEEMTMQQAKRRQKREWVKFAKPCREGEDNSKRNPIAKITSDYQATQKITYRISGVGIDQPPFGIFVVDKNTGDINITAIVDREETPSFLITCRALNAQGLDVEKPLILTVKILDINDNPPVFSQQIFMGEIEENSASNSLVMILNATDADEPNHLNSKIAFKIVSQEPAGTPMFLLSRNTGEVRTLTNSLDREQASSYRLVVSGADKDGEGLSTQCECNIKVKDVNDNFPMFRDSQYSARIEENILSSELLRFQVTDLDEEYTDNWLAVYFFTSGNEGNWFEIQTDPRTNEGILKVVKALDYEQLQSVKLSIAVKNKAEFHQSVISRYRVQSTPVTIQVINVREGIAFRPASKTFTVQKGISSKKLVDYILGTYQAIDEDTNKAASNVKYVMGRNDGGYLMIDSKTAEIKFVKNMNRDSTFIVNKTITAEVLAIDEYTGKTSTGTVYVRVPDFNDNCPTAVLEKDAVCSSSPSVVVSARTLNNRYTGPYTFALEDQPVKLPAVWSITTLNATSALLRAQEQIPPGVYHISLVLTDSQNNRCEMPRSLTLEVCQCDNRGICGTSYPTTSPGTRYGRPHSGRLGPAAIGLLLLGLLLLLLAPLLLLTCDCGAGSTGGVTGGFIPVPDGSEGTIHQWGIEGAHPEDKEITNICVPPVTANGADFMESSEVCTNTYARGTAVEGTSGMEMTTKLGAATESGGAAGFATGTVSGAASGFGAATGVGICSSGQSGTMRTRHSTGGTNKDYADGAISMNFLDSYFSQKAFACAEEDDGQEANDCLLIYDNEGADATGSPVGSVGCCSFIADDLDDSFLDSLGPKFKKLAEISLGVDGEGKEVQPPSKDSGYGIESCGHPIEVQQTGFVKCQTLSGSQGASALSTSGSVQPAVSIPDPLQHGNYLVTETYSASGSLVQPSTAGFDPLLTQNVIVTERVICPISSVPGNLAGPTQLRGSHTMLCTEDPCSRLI

This assay concerns the target Desmoglein-3 (Homo sapiens) (UniProt P32926). Briefly: blockers of anti-DSG3 scFv binding – biochemical, bead-based, flow cytometry, scFv-GFP, primary screen (AID 588358).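 Note: hits lower antibody fragment binding to DSG3.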 Conditions: DSG3-coupled beads, at 10 µM, hits give low values. In general terms: In flow cytometry, cells or beads pass a laser one at a time.
Regarding `Cc1ccc(C=O)c([B-](F)(F)F)c1`, the binding (percent of control) is 103%.

Take `COc1ccc(N2C(=O)CC(Sc3n[nH]c(-c4ccc(C)cc4)n3)C2=O)cc1` (stereo unspecified): the binding (percent of control) was 85.3%.

`CNC(=O)C1CN(C(=O)c2cccc(S(=O)(=O)N3CCc4ccccc43)c2)c2ccccc2O1` (stereo unspecified): the binding (percent of control) was 103%.

Take `COc1ccc(N2C(=O)CC(N3CCC(C(N)=O)CC3)C2=O)cc1` (stereo unspecified): the binding (percent of control) was 97.6%.

For the molecule `Cc1cccc(C)c1NC(=O)CNC(=O)c1ccc(N2CCOCC2)c([N+](=O)[O-])c1`, the binding (percent of control) was 95.2%.

Consider `CCOc1ccc(CNC(=O)CCC(=O)N2CCSc3ccccc32)cc1`, for which the binding (percent of control) was 102%.

Consider `O=C(c1ccc(CSc2ccccc2)cc1)N1CCCCCC1`, for which the binding (percent of control) was 105%.

Turning to `CCCCN1C(=O)C(CC(=O)NC(c2ccccc2)c2ccccc2)CC(C(=O)N2CCOCC2)=C1C` (stereo unspecified), the binding (percent of control) is 102%.

With `COc1ccc(NC(=O)CCCOc2ccc(C(C)=O)cc2)cc1S(=O)(=O)N1CCCCC1`, the binding (percent of control) is 109%.

In the case of `C[C@H]1NS(=O)(=O)c2cc(Cl)ccc2O[C@@H]1c1ccccc1`, the binding (percent of control) was 98.4%.

With `Cc1cc(Nc2ccc(C)c(C)c2)n2ncnc2n1`, the binding (percent of control) was 95%.

In the case of `CCc1ccccc1NC(=O)CN1CCN(C(=O)c2cc(C3CC3)nn2-c2ccccc2)CC1`, the binding (percent of control) is 106%.

For the molecule `CCOc1ccc(CCNC(=O)COC(=O)c2ccc(C)c(S(=O)(=O)N3CCOCC3)c2)cc1OCC`, the binding (percent of control) is 97.5%.

For `O=C(CSc1ccc(-c2ccc(-n3cccn3)cc2)nn1)Nc1ccc([N+](=O)[O-])cc1`, the binding (percent of control) is 89.5% (active).

With `COc1cc(/C=C2/C(=O)NN(c3cccc(Cl)c3)C2=O)cc(Br)c1O`, the binding (percent of control) was 233%.

For the molecule `CCC(Oc1ccccc1)C(=O)OCC(=O)Nc1c(C)nn(-c2ccccc2)c1C` (stereo unspecified), the binding (percent of control) is 106%.

Turning to `O=C(c1ccco1)N1CCN(Cc2cccc(C(F)(F)F)c2)CC1`, the binding (percent of control) was 107%.

For `O=C(CSc1ccccn1)N1CCN(S(=O)(=O)c2ccc(Cl)cc2)CC1`, the binding (percent of control) is 96.2%.

As to `CC(=O)Nc1cccc(Nc2nc(-c3cccs3)nc3ccccc23)c1`, the binding (percent of control) is 64.6% (active).

Regarding `Cc1ccc(Oc2cnn(-c3ccccc3)c(=O)c2Br)cc1`, the binding (percent of control) is 117%.

`COc1ccc(CN(Cc2ccc(OC)cc2)C(=O)c2cccs2)cc1`: the binding (percent of control) is 100%.

`CC(C)c1ccc(NC(=O)C2CCCN(S(=O)(=O)c3cccnc3)C2)cc1` (stereo unspecified): the binding (percent of control) was -3.9% (active).

As to `CCC(C(=O)N1CCOCC1)n1c(C(=O)OC)cc2occc21` (stereo unspecified), the binding (percent of control) is 99.3%.

On to `c1ccc(-c2cc(-c3ccccc3)[nH]n2)cc1`, for which the binding (percent of control) is 95%.

Turning to `COc1ccc(C(=O)CCC(=O)Nc2ccc(Cl)cc2)cc1`, the binding (percent of control) was 102%.

In the case of `COc1cc(/C=C2\SC(=S)N(Nc3ncc(C(F)(F)F)cc3Cl)C2=O)cc(OC)c1OC`, the binding (percent of control) was 87.8% (active).

For `CC1CCCN(S(=O)(=O)c2ccc(-c3ccc(=O)[nH]n3)o2)C1` (stereo unspecified), the binding (percent of control) was 49% (active).

`O=S(=O)(c1ccc(-c2ccccc2)cc1)N1CCCC1`: the binding (percent of control) is 95.9%.

With `CCCCN1C[C@H](c2ccc(Br)cc2)[C@@H](CC(=O)Nc2ccc(Br)cc2)C1=O`, the binding (percent of control) is 102%.

In the case of `COc1cccc(OC)c1C(=O)Nc1sc2c(c1C(N)=O)CCCC2`, the binding (percent of control) is 109%.

For the molecule `CCc1c(N=O)c(-c2ccccc2)n(O)[n+]1[O-]`, the binding (percent of control) is 95.9%.

With `CCCc1ccc(S(=O)(=O)N2CCN(C(=O)c3cc(C)on3)CC2)cc1`, the binding (percent of control) is 96.3%.

With `CCCCN(C(C)=O)c1ccc2c(c1)C1CC2CCN1Cc1ccccc1` (stereo unspecified), the binding (percent of control) was 101%.

As for `CO/N=C(\C(=O)N[C@@H]1C(=O)N2C(C(=O)O)=C(COC(C)=O)CS[C@H]12)c1csc(N)n1` (stereo in doubt), the binding (percent of control) is 100% and 106%.

Consider `N#Cc1ccc(COC(=O)Cn2nnc(-c3ccccc3)n2)cc1`, for which the binding (percent of control) is -1.31% (active).

`Cc1nn(CC(=O)Nc2ccc(F)cc2)c(=O)c2ccccc12`: the binding (percent of control) was 105%.

In the case of `Cc1ccc(S(=O)(=O)NN=C2CC(C)(C)CC(=O)C2(C)C)cc1`, the binding (percent of control) was 98.4%.

Take `CCN(CC(=O)Nc1ccc(NC(C)=O)cc1)C(=O)C1CC(=O)N(c2ccc3c(c2)OCCO3)C1` (stereo unspecified): the binding (percent of control) was 102%.

As for `CCSc1nnc(SCC(=O)NNC(=O)c2ccccc2F)s1`, the binding (percent of control) is 115%.

In the case of `COc1cc(C)c(CN2CCN(C(=O)CCC(=O)c3ccc(C)s3)CC2)cc1OC`, the binding (percent of control) is 98.2%.

On to `COc1ccc(NC(=O)Cn2nnc(C(=O)NCCc3ccc(OC)c(OC)c3)c2N)cc1`, for which the binding (percent of control) is 103%.

Turning to `CCN(CC)C(=O)C1=C(C)N(Cc2ccc(F)cc2)C(=O)C(CC(=O)NC2CCCC2)C1` (stereo unspecified), the binding (percent of control) is 109%.

With `C[C@H](CO)N1C[C@H](C)[C@H](CN(C)C(=O)c2ccncc2)OCc2ccccc2-c2c(n(C)c3ccccc23)C1=O`, the binding (percent of control) is 103%.

In the case of `COc1ccc(CN2C(=O)C(CC(=O)NC3CCCCC3)CC(C(=O)N3CCOCC3)=C2C)cc1` (stereo unspecified), the binding (percent of control) was 102%.

On to `O=C(Cn1nnc(-c2ccccc2)n1)NC(=O)NC1CCCC1`, for which the binding (percent of control) was 102%.

As to `COc1ccc(S(=O)(=O)N2CCCC(C(=O)Nc3ccc(NC(=O)c4ccccn4)cc3)C2)cc1` (stereo unspecified), the binding (percent of control) was 101%.

Take `COCOCCn1cc(CN2CCS(=O)(=O)N(Cc3ccc(-c4cccc(N(C)C)c4)cc3)C(CC(C)C)C2=O)nn1` (stereo unspecified): the binding (percent of control) was 101%.

Regarding `O=S(=O)(NCc1ccccc1)c1ccc(S(=O)(=O)N2CCCC2)cc1`, the binding (percent of control) is 7.03% (active).

For the molecule `O=C(O)c1ccccc1CSc1nc2ccccc2s1`, the binding (percent of control) is 116%.

On to `Cn1nc(N)c2ncc(C(Cl)(Cl)Cl)nc21`, for which the binding (percent of control) was 100%.

As to `CCN(CC)CCn1cnc2c1c(=O)[nH]c(=O)n2Cc1ccccc1`, the binding (percent of control) is 65.2% (active).

As to `Cc1cc2cc(CNC(=O)c3ccc(S(=O)(=O)N4CCOCC4)cc3)ccc2[nH]1`, the binding (percent of control) is 95.4%.

For `COc1ccc2nc(-c3ccccn3)ccc2c1`, the binding (percent of control) is 101%.

On to `COc1ccc(CCNC(=O)c2cnc(Cl)c(Cl)c2)cc1`, for which the binding (percent of control) was 97.2%.

Regarding `COc1cc2ccccc2cc1C(=O)Nc1ccc(NC(=O)c2cccs2)cc1`, the binding (percent of control) was 87.2%.

Turning to `COc1ccc(NC(=O)CCCC(=O)c2ccccc2)cc1`, the binding (percent of control) is 72.9% (active).

With `CCOC(=O)c1cnn2c(SC)ncnc12`, the binding (percent of control) is 105%.

For the molecule `COc1ccc(NC(=O)C2CCC(CNC(=O)[C@@H]3Cc4ccccc4CN3)CC2)cc1` (stereo partly specified), the binding (percent of control) is 104%.

As to `Cc1cc(-c2ccc(S(=O)(=O)N3CCN(c4cccc(C(F)(F)F)c4)CC3)s2)on1`, the binding (percent of control) is 80%.

As for `O=C(COc1ccc(Cl)cc1)N1CCN(S(=O)(=O)c2ccc(Cl)cc2)CC1`, the binding (percent of control) is 66.4% (active).

`CCCCCCCCC(=O)NCCOc1ccccc1`: the binding (percent of control) was 96.9%.

Consider `Cc1ccc(NC(=O)CN2CCc3ccccc3C2)cc1C`, for which the binding (percent of control) is 120%.

`CC(=O)Nc1ccc(NC(=O)c2sc3nc4c(c(-c5ccc(C)cc5)c3c2N)CCC4)cc1`: the binding (percent of control) is 6.32% (active).

For the molecule `Cc1ccc(S(=O)(=O)N2C[C@H]3C(=O)C[C@@H](c4cccc5ccccc45)N(S(=O)(=O)c4ccc(C)cc4)[C@H]3C[C@H]2c2ccc(Cl)cc2)cc1`, the binding (percent of control) was 99.7%.

Regarding `COc1cccc(-c2nc(CS(=O)CC(=O)NCc3ccc(F)cc3)c(C)o2)c1` (stereo unspecified), the binding (percent of control) was 93.3%.

As to `CN(Cc1ccccc1)C(=O)CCC1CCN(C(=O)c2ccco2)CC1`, the binding (percent of control) was 91.8%.

Consider `O=C1CCC(C(=O)N2CCCCO2)CN1Cc1cccc(C(F)(F)F)c1` (stereo unspecified), for which the binding (percent of control) was 90.7% (active).

As to `Cc1cccc(-c2nc(Nc3ccc(O)cc3)c3ccccc3n2)c1`, the binding (percent of control) is 324%.

In the case of `COc1ccc(-n2cc(CN(C)Cc3n[nH]c(=O)[nH]3)c(-c3cccc(F)c3)n2)cc1`, the binding (percent of control) was 103%.

With `CCOc1ccc(NC(=O)c2nc(SCC)ncc2Cl)cc1`, the binding (percent of control) is 62.8% (active).

Take `O=C(N/N=C/c1cccnc1)c1cc2ccccc2cc1O`: the binding (percent of control) is 97.3% (active).

Turning to `Cc1nc(-c2ccccc2)sc1C(=O)/C=C/N(C)C`, the binding (percent of control) was 97.8%.

As to `O=C(NC(Cc1ccccc1)C(=O)N1CCCC(C(F)(F)F)C1)c1ccccc1` (stereo unspecified), the binding (percent of control) was 93.4%.

Turning to `O=Nc1c(O)cc(O)c2ccccc12`, the binding (percent of control) is 104%.

As to `CC(=O)c1c(C)n(-c2ccc(C)cc2)c2ccc(O)cc12`, the binding (percent of control) is 61.8% (active).

For the molecule `Cc1ccc(CCNC(=O)CN2C(=O)CSc3ccc(S(=O)(=O)N4CCOCC4)cc32)cc1`, the binding (percent of control) was 100%.

On to `COc1ccc(NC(=O)CN(C)C(=O)c2cc(-c3ccc(C)o3)nc3ccccc23)cc1`, for which the binding (percent of control) is 96.9%.

`CC1CCN(S(=O)(=O)c2ccc(S(=O)(=O)NCc3cccnc3)cc2)CC1`: the binding (percent of control) is 94.4%.

In the case of `CCCC(C(=O)N1CCOCC1)N1C(=O)C2C3C=CC(C3)C2C1=O` (stereo unspecified), the binding (percent of control) is -12.4% (active).

`COCCn1c(SCC(=O)Nc2ccc(F)cc2F)nc2c(c1=O)SCC2`: the binding (percent of control) was 103%.

As for `COc1cc2c(=O)n(C)c3ccccc3c2cc1OC`, the binding (percent of control) was 103%.

Consider `COc1ccc(-c2nn(-c3ccccc3)cc2/C=C2/SC(=S)N(CCCC(=O)O)C2=O)c(C)c1`, for which the binding (percent of control) was 104%.

Consider `C#Cc1cc(N2CCN(C(=O)c3ccoc3)CC2)n2nc(-c3cccc(Cl)c3)cc2n1`, for which the binding (percent of control) is 96%.

Turning to `CN(C(=O)COC(=O)c1nc(Cl)ccc1Cl)C1CCS(=O)(=O)C1` (stereo unspecified), the binding (percent of control) was 109%.

With `Cc1cccc2c1cnn2C(=O)CCC(=O)NC1CCCCC1`, the binding (percent of control) was 102%.

As to `CC(OC(=O)c1cccc(S(=O)(=O)N2CCOCC2)c1)C(=O)NCC1CCCCC1` (stereo unspecified), the binding (percent of control) was 106%.

For `CC(C)N=C1CCCC1C(=S)SSC(=S)C1CCCC1=NC(C)C` (stereo unspecified), the binding (percent of control) was 102%.

For `CCOC(=O)c1cc(-c2sc(NC(=O)c3ccccc3)nc2C)n(Cc2ccccc2)n1`, the binding (percent of control) was 101%.

For the molecule `COc1cc(/C=N\NC(=O)c2nonc2N)c(OC)cc1Br`, the binding (percent of control) was 89.4%.

With `O=C(NN=Cc1ccc([N+](=O)[O-])cc1)C1CC1`, the binding (percent of control) is 122%.

As for `O=C(N/N=C/c1ccc([N+](=O)[O-])cc1)C(=O)N1CCCC1`, the binding (percent of control) is -16.9% (active).

These data come from PubChem BioAssay AID588358 (NMMLSC, 2011).
